Compounds without any hit were thinned out: in the full panel of roughly 79,000, 15% have a hit. Values without a mark were called inactive. No stated cut-off is given here; in the data, active means growth inhibition above about 70%; inactive means the rest. Where a SMILES comes first, the peptide text is derived from it. Bridges are numbered along the chain shown (N, C = ends). Roman numbers before positions name the chains, in order. The star is where a group is joined. Cbz = O=C(OCc1ccccc1)*

The nature of the first assay: NCI Yeast Anticancer Drug Screen. Data for the mec2-1 strain (AID 157). Conditions: S. cerevisiae mec2-1 strain, at 50.0 µM, hits give high values. Put shortly: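 Yeast mec2-1 mutant treated with compound. Readout: growth inhibition vs vehicle controls.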
Consider `C/C(=N\Nc1cc(C)nc2cc3c(cc12)OCO3)c1cn(C)n(-c2ccccc2)c1=O`, for which the growth inhibition is 54.5%.

With `[Cu+2].[Cu+2].c1ccc2c(c1)-c1nc-2nc2[n-]c(nc3nc(nc4[n-]c(n1)c1ccccc41)-c1ccccc1-3)c1cc3c4nc5nc(nc6[n-]c(nc7nc(nc([n-]4)c3cc21)-c1ccccc1-7)c1ccccc61)-c1ccccc1-5`, the growth inhibition is -9.45%.

For the molecule `O=C(CC(c1ccccc1)C(Br)[N+](=O)[O-])c1ccccc1` (stereo not given), the growth inhibition was -0.35%.

For the molecule `Cc1c(-c2ccccc2)c(=O)oc2cc(O)ccc12`, the growth inhibition was 13%.

As for `COC(=O)NC1CC/C=C\CCC1I` (stereo not given), the growth inhibition is 10%.

With `CC(C)C(NC(=O)C(CSSCC(NC(=O)OCc1ccccc1)C(=O)NC(C(=O)O)C(C)C)NC(=O)OCc1ccccc1)C(=O)O` (stereo not drawn) (I: Cbz-Cys-Val-OH / II: Cbz-Cys-Val-OH; disulfide I:1-II:1; configuration not given here), the growth inhibition is 11.3%.

In the case of `O=C(O)c1n[nH]c2ccccc12`, the growth inhibition is -14.1%.

On to `OCC1OC(O)CC1O` (stereo not given), for which the growth inhibition was -10.5%.

Turning to `CC1(C(=O)O)CCCC1C(CCC(=O)O)C(=O)O` (stereo not given), the growth inhibition was 15.1%.

For `Cc1cc(Cl)c2ccc(Cl)c(C)c2n1`, the growth inhibition is -8.55%.

As to `C/C(=N\NC(=O)c1ccncc1)c1ccccc1Cl`, the growth inhibition was -23.9%.

`O=C(O)[C@H](c1ccccc1)[C@@H](C(=O)O)c1ccccc1`: the growth inhibition is -5.75%.

As to `CC(=O)Nc1cc(F)c(N=Nc2ccc([N+](=O)[O-])cc2)c(F)c1`, the growth inhibition was -3.45%.

Take `O=[N+]([O-])c1ccc(Oc2ccc(S(=O)(=O)O)cc2)cc1`: the growth inhibition is 6.5%.

Take `COc1ccc(NC(=S)NN)cc1`: the growth inhibition was -7.75%.

On to `O=S(=O)([N-]c1nc2ccccc2nc1-[n+]1ccccc1)c1ccccc1`, for which the growth inhibition is -0.2%.

In the case of `ClCCOCc1ccc(Cl)cc1Cl`, the growth inhibition is 8.9%.

Regarding `Cc1ccc(Nc2nc(NS(=O)(=O)c3cc(C)c(Cl)cc3S)n(C)n2)cc1`, the growth inhibition was -33.5%.

Take `CC(c1ccccc1)/[N+]([O-])=C/c1ccccc1` (stereo not given): the growth inhibition was -33.4%.

Consider `COCCOC(=O)c1ccccc1O`, for which the growth inhibition was 13.8%.

Regarding `COCn1c(C)c(C)c2c(=O)oc(=O)[nH]c21`, the growth inhibition was 17.7%.

As to `C=CCC(OC(C)=O)c1cccc(OC)c1OC` (stereo not given), the growth inhibition was 7.2%.

For `c1ccc(CN2COc3c(ccc4c5c(ccc34)CN(Cc3ccccc3)CO5)C2)cc1`, the growth inhibition was -10.4%.

For `Cc1ccc(NC(=O)/C(Cc2nc3ccc([N+](=O)[O-])cc3[nH]c2=O)=N\NC(=O)C[n+]2ccccc2)c(C)c1`, the growth inhibition is -9.25%.

Consider `Nc1ccc(C(=O)N/N=C/C=C/c2ccccc2)cc1`, for which the growth inhibition was 56.1%.

Consider `COC1OC2COC(c3ccccc3)OC2C(OC(=O)c2ccc([N+](=O)[O-])cc2)C1OS(=O)(=O)c1ccc(C)cc1` (stereo not given), for which the growth inhibition is 17.2%.

For `C1CCC2(CC1)OCCO2`, the growth inhibition was -37.9%.

As to `C/C(=N\NC(N)=S)c1cc(C)c(C)cc1C`, the growth inhibition is 5.55%.

For the molecule `Cc1ccc(Nc2ccc(Nc3ccc(C)cc3)c3c2C(=O)c2ccccc2C3=O)cc1`, the growth inhibition was -16.9%.

For `O=C1C=C(CCC2=CC(=O)c3ccccc3C2=O)C(=O)c2ccccc21`, the growth inhibition is -23.5%.

In the case of `CC(=O)c1sc2c(c1OC(=O)c1cccs1)c(=O)n(-c1ccccc1)c(=S)n2-c1ccccc1`, the growth inhibition was -4.25%.

For `c1ccc(-c2cnn3c(-c4ccccc4)cnnc23)cc1`, the growth inhibition is -8.1%.

Consider `CC(C)NCC(C)(C)[N+](=O)[O-]`, for which the growth inhibition was -8.55%.

Take `O=[N+]([O-])c1ccc(N=C/C=C/Nc2ccc([N+](=O)[O-])cc2)cc1`: the growth inhibition is 0.7%.

Consider `Cc1cc2c(cc1C)C(=O)c1ccccc1C2=O`, for which the growth inhibition was -36.1%.

With `O=C(c1nc2ccc([N+](=O)[O-])cc2[nH]c1=O)C(O)c1ccc([N+](=O)[O-])cc1` (stereo not given), the growth inhibition was -6.2%.

`O=C(/C=C/c1ccc2c(c1)OCO2)NCc1ccco1`: the growth inhibition was 8.7%.

`CC1=CC(=O)N2CCN=C2S1`: the growth inhibition was -14.9%.

With `CCOc1ccc(/C(Cl)=C(\C=O)c2ccc(OC)c(OC)c2)cc1OCC`, the growth inhibition is -4.8%.

Turning to `COC(=O)[C@@]1(NC(=O)C(CC(=O)OC(C)(C)C)NC(=O)OC(C)(C)C)C[C@H]1C` (stereo not given in full), the growth inhibition was -28.6%.

A further assay in a line: NCI Yeast Anticancer Drug Screen. Data for the sgs1 mgt1 strain (AID 161).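 Further: 0% = growth of cultures given vehicle only.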 Conditions: S. cerevisiae sgs1 mgt1 strain, at 50.0 µM, hits give high values. The method, boiled down:
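Inhibition of yeast growth, normalised to vehicle-treated controls, is reported for a strain bearing genetic alterations in DNA damage repair.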
As to `C/C(=N\Nc1cc(C)nc2cc3c(cc12)OCO3)c1cn(C)n(-c2ccccc2)c1=O`, the growth inhibition is 21.6%.

For the molecule `[Cu+2].[Cu+2].c1ccc2c(c1)-c1nc-2nc2[n-]c(nc3nc(nc4[n-]c(n1)c1ccccc41)-c1ccccc1-3)c1cc3c4nc5nc(nc6[n-]c(nc7nc(nc([n-]4)c3cc21)-c1ccccc1-7)c1ccccc61)-c1ccccc1-5`, the growth inhibition is 11.1%.

With `O=C(CC(c1ccccc1)C(Br)[N+](=O)[O-])c1ccccc1` (stereo not given), the growth inhibition is 36.6%.

On to `Cc1c(-c2ccccc2)c(=O)oc2cc(O)ccc12`, for which the growth inhibition was 9.3%.

In the case of `COC(=O)NC1CC/C=C\CCC1I` (stereo not given), the growth inhibition was 8.1%.

Regarding `CC(C)C(NC(=O)C(CSSCC(NC(=O)OCc1ccccc1)C(=O)NC(C(=O)O)C(C)C)NC(=O)OCc1ccccc1)C(=O)O` (stereo not drawn) (I: Cbz-Cys-Val-OH / II: Cbz-Cys-Val-OH; disulfide I:1-II:1; configuration not given here), the growth inhibition was -3.75%.

Turning to `O=C(O)c1n[nH]c2ccccc12`, the growth inhibition was 3.75%.

Consider `OCC1OC(O)CC1O` (stereo not given), for which the growth inhibition is -3.9%.

Consider `CC1(C(=O)O)CCCC1C(CCC(=O)O)C(=O)O` (stereo not given), for which the growth inhibition is 0.55%.

Turning to `Cc1cc(Cl)c2ccc(Cl)c(C)c2n1`, the growth inhibition was 3.65%.

In the case of `C/C(=N\NC(=O)c1ccncc1)c1ccccc1Cl`, the growth inhibition was -16.1%.

Turning to `O=C(O)[C@H](c1ccccc1)[C@@H](C(=O)O)c1ccccc1`, the growth inhibition is -8.35%.

For the molecule `CC(=O)Nc1cc(F)c(N=Nc2ccc([N+](=O)[O-])cc2)c(F)c1`, the growth inhibition was 22.1%.

With `O=[N+]([O-])c1ccc(Oc2ccc(S(=O)(=O)O)cc2)cc1`, the growth inhibition is -4.35%.

As to `COc1ccc(NC(=S)NN)cc1`, the growth inhibition is 18.9%.

With `O=S(=O)([N-]c1nc2ccccc2nc1-[n+]1ccccc1)c1ccccc1`, the growth inhibition is 14.7%.

Consider `ClCCOCc1ccc(Cl)cc1Cl`, for which the growth inhibition was 8.4%.

As for `Cc1ccc(Nc2nc(NS(=O)(=O)c3cc(C)c(Cl)cc3S)n(C)n2)cc1`, the growth inhibition was -29.7%.

`CC(c1ccccc1)/[N+]([O-])=C/c1ccccc1` (stereo not given): the growth inhibition is -46%.

Take `COCCOC(=O)c1ccccc1O`: the growth inhibition was 13.8%.

`COCn1c(C)c(C)c2c(=O)oc(=O)[nH]c21`: the growth inhibition was -30.6%.

Take `C=CCC(OC(C)=O)c1cccc(OC)c1OC` (stereo not given): the growth inhibition is -9.45%.

For the molecule `c1ccc(CN2COc3c(ccc4c5c(ccc34)CN(Cc3ccccc3)CO5)C2)cc1`, the growth inhibition was -37.5%.

Turning to `Cc1ccc(NC(=O)/C(Cc2nc3ccc([N+](=O)[O-])cc3[nH]c2=O)=N\NC(=O)C[n+]2ccccc2)c(C)c1`, the growth inhibition is -4.3%.

For `Nc1ccc(C(=O)N/N=C/C=C/c2ccccc2)cc1`, the growth inhibition is 16.6%.

As for `COC1OC2COC(c3ccccc3)OC2C(OC(=O)c2ccc([N+](=O)[O-])cc2)C1OS(=O)(=O)c1ccc(C)cc1` (stereo not given), the growth inhibition is 21.6%.

On to `C1CCC2(CC1)OCCO2`, for which the growth inhibition is -20.8%.

On to `C/C(=N\NC(N)=S)c1cc(C)c(C)cc1C`, for which the growth inhibition is 50%.

On to `Cc1ccc(Nc2ccc(Nc3ccc(C)cc3)c3c2C(=O)c2ccccc2C3=O)cc1`, for which the growth inhibition was -4.15%.

With `O=C1C=C(CCC2=CC(=O)c3ccccc3C2=O)C(=O)c2ccccc21`, the growth inhibition was -26.9%.

Take `CC(=O)c1sc2c(c1OC(=O)c1cccs1)c(=O)n(-c1ccccc1)c(=S)n2-c1ccccc1`: the growth inhibition was 10.3%.

Regarding `c1ccc(-c2cnn3c(-c4ccccc4)cnnc23)cc1`, the growth inhibition is -2.55%.

For the molecule `CC(C)NCC(C)(C)[N+](=O)[O-]`, the growth inhibition was 3.65%.

In the case of `O=[N+]([O-])c1ccc(N=C/C=C/Nc2ccc([N+](=O)[O-])cc2)cc1`, the growth inhibition is 10.5%.

With `Cc1cc2c(cc1C)C(=O)c1ccccc1C2=O`, the growth inhibition was -15.1%.

Take `O=C(c1nc2ccc([N+](=O)[O-])cc2[nH]c1=O)C(O)c1ccc([N+](=O)[O-])cc1` (stereo not given): the growth inhibition is 12.9%.

With `O=C(/C=C/c1ccc2c(c1)OCO2)NCc1ccco1`, the growth inhibition was -19.6%.

For `CC1=CC(=O)N2CCN=C2S1`, the growth inhibition was 1.65%.

For `CCOc1ccc(/C(Cl)=C(\C=O)c2ccc(OC)c(OC)c2)cc1OCC`, the growth inhibition was 3.25%.

In the case of `COC(=O)[C@@]1(NC(=O)C(CC(=O)OC(C)(C)C)NC(=O)OC(C)(C)C)C[C@H]1C` (stereo not given in full), the growth inhibition is -33.2%.

(Values after PubChem BioAssay (NCI).)
